# About 83,000 compounds went through this panel and 20% of them were active in at least one assay; those are over-represented in the sample as a whole.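 Cells were grown in 96-well plates and exposed to the test compound at a single concentration for 48 hours; results are reported as percent growth, with values below 10 considered active.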 A number with no mark means an inactive call. Active and inactive are the calls of the source.
# System: SNB-19 CNS
# Assay: NCI-60 one-dose screen, 48 h (100 = growth as untreated, 0 = no growth, -100 = all killed)
# Details: 10 µM unless noted
# Protocol: Growth inhibition of the SNB-19 human tumor cell line is measured as a screen for anti-cancer activity. Cells are grown in 96 well plates and exposed to the test compound for 48 hours. Compounds are tested at a single concentration, which is 10^-5 M for most compounds. The reported endpoint is percent growth (GI% or GIPRCNT), where numbers from 0 - 100% represent growth inhibition, and numbers from -100% - 0 represent cell death. For example, a value of 40 represents 60% growth inhibition. A value of 0 means no net growth occurred over the course of the experiment. A value of -40 indicates 40% of cells at the beginning of the experiment died by the end of the experiment. A value of -100 means all cells are dead at the end of the experiment.
# NCI-60 Human Tumor Cell Lines Screen was performed using the standard one-dose NCI protocol, which is described in more detail at https://dtp.cancer.gov/discovery_development/nci-60/default.htm.
# Compounds with GIPRCNT values below 10 were considered active. Activity score was based on GIPRCNT using the following formula: […]
# Score is 0 for GIPRCNT values of 100 or above, 50 for GIPRCNT values of 0, and 100 for GIPRCNT values of -100.
row,Structure (SMILES),growth
1,Nc1ncnc2c1c(-c1ccc(Oc3ccccc3)cc1)nn2C[C@H]1SSC[C@H]1O,45.9%
2,Cc1ccc(-c2cn3cc([N+](=O)[O-])ccc3n2)cc1,92.1%
3,COc1cc(NS(=O)(=O)c2ccc(N)cc2)ncn1,99.8%
4,O=C(Nc1ccc(-n2cc(-c3ccncc3)c(-c3ccc(O)c(Cl)c3)n2)cc1)c1cc(Cl)cc(Cl)c1,50%
5,c1nc(SC2=NCCN2)c2[nH]cnc2n1,103%
6,Cc1cc(SCc2ccc(Cl)cc2Cl)nc(SCc2ccc(Cl)cc2Cl)n1,111%
7,Nc1nccc2c1ccn2-c1ccc(NC(=O)Nc2cccc(C(F)(F)F)c2)cc1,104%
8,O=C(Nc1ccc(-n2ccc3c(NC(=O)c4ccccc4)ncnc32)cc1)c1ccc(Cl)c(C(F)(F)F)c1,24.7%
9,O=C1CCC(c2c(O)cc(O)c3c(=O)c(O)c(-c4ccc(O)c(O)c4)oc23)N1 (stereo not given),108%
10,COc1ccc(-c2cnc(-c3ccc(F)cc3)[nH]2)cc1,98.5%
11,Cc1cc(Nc2ccc(Cl)c(Cl)c2)nc(N)n1,107%
12,COc1ccc2c(c1)nnc1c3cccnc3[nH]c21,11.5%
13,Nc1nc(Cl)cc(NCCCCNc2cc(Cl)nc(N)n2)n1,101%
14,Nc1nc(-c2cc3c(cc2Cl)NC(=O)/C3=C/c2ccccc2)cs1,59.7%
15,CC(C)(c1ccc(OCC(O)CNCc2ccco2)cc1)c1ccc(OCC(O)CNCc2ccco2)cc1 (stereo not given),96.4%
16,CC(=O)Oc1ccc(C(OC(C)=O)OC(C)=O)cc1,104%
17,CCc1cccc(C)c1NC(=O)c1sc2nc3c(cc2c1N)CCCCC3,26.8%
18,C=C1C(=O)O[C@H]2[C@H]1CC/C(COC(=O)n1ccnc1C)=C\CC[C@@]1(C)O[C@@H]21,95.3%
19,Cc1ccc2nc(-c3ccc(-n4on4-c4ccc(/C=C/c5ccc(-n6on6-c6ccc(-c7nc8ccc(C)cc8s7)cc6)cc5S(=O)(=O)O)c(S(=O)(=O)O)c4)cc3)sc2c1,117%
20,COc1ccc(-c2cc(-c3nnc(SC/C(=N\O)c4ccccc4)n3-c3ccccc3)c3ccccc3n2)cc1,105%

row,Structure (SMILES),growth
1,OCc1cn(-c2ccc(Cl)cc2)nc1-c1ccc(O)cc1,104%
2,CC(=O)Cc1cccnc1,98.8%
3,C#C[C@H](O)/C=C/CCCCCCC#C[C@H](O)CC[C@@H](O)C#CCCCCCC/C=C/[C@@H](O)C#C,101%
4,O=C1C(Cl)=C(Nc2cccc3cc4ccccc4nc23)C(=O)c2ccccc21,44.6%
5,COc1cc2ncnc(Oc3ccc(NC(=O)Nc4ccc(C5(C#N)CCCC5)cc4)c4ccccc34)c2cc1OC,36.7%
6,O=C1CN(CCN2CC(=O)NC(=O)C2)CC(=O)N1,99%
7,CN(C)c1ncc(C#Cc2c(F)cccc2F)c2ccccc12,88.8%
8,COc1ccc(NC(=O)Nc2ccc(-c3ccc(OC)c(OC)c3)nc2C)cc1,71.5%
9,CN1CCN(CC(O)COc2c(Br)c(Br)c(Br)c3c2OC(C)(C)C3)CC1 (stereo not given),92.7%
10,CC12CCC3C(CCC4CC(O)CCC43C)C1C/C(=C/O)C(=O)O2 (stereo not given),101%
11,O=S(=O)(CCN1CCOCC1)Nc1cncc(-c2ccc3ncnc(Nc4ccc(F)c(Cl)c4)c3c2)c1,61%
12,COC(=O)c1ccc2c(c1)Oc1ccc(Cl)cc1-c1cc(C)nn1-2,68.8%
13,COc1ccccc1N1CCN(CC(O)COc2c(Br)c(Br)c(Br)c3c2OC(C)(C)C3)CC1 (stereo not given),60.8%
14,O=c1cc(Cl)[nH]c(=O)[nH]1,107%
15,CCCCCCCCCCCCCCCC(=O)NS(=O)(=O)OC[C@H]1O[C@@H](n2cnc3c(N)ncnc32)[C@H](O)[C@@H]1O,-53.7% (active)
16,CC(C)CNCC(=O)Nc1ccc(Cc2ccc(NC(=O)CNCC(C)C)cc2)cc1,72.6%
17,C#C[C@@]1(O)[C@@H](CO)O[C@@H](n2cc(Br)c3c(Cl)ccnc32)[C@@H]1O,37.1%
18,Nc1ccc(S(=O)(=O)Nc2cc(I)cc(I)c2)cc1,116%
19,Nc1ncnc2c1c(-c1ccc(Oc3ccccc3)cc1)nn2C[C@@H]1SSC[C@H]1O,40.6%
20,COc1ccccc1P(c1ccccc1OC)c1ccccc1OC,75.7%

# Source: PubChem BioAssay (NCI)
